Source: PubChem BioAssay (NCI)
This is part of a sample that, as a whole, favours compounds with a hit. Of some 79,000 tested, about 15% had one in any assay. A number with no mark means an inactive call. The source made the active and inactive calls. No stated cut-off is given here; in the data, active means growth inhibition above about 70%; inactive means the rest.

Assays:
[1] = NCI Yeast Anticancer Drug Screen. Data for the rad52 strain (AID 147);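 further: 0% = growth of vehicle-treated control cultures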; conditions: S. cerevisiae rad52 mutant growth inhibition, hits give high values
Outline: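 DNA repair-defective yeast; compound exposure; growth scored against vehicle controls.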

[2] = NCI Yeast Anticancer Drug Screen. Data for the wt1 strain (AID 149);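 further: 0% = growth of vehicle-treated wt1 cultures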; conditions: S. cerevisiae wt1 strain (SPY 50644) growth inhibition, hits give high values
Outline: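 Growth inhibition read against vehicle controls after compound exposure of the wt1 yeast strain.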

[3] = NCI Yeast Anticancer Drug Screen. Data for the rad50EPP+ strain (AID 151);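 further: 0% = growth of vehicle-treated control cultures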; conditions: S. cerevisiae rad50 mutant strain, hits give high values
Outline: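 rad50EPP+ yeast treated with test compounds. Readout: growth vs vehicle control.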

[4] = NCI Yeast Anticancer Drug Screen. Data for the mgt1 strain (AID 153); conditions: S. cerevisiae mgt1 mutant growth inhibition, hits give high values
Outline: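 Growth inhibition relative to vehicle controls was scored for the mgt1 yeast strain after compound exposure.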

[5] = NCI Yeast Anticancer Drug Screen. Data for the rad50 strain (AID 155);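 further: 0% = growth of vehicle-only cultures of the same strain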; conditions: S. cerevisiae rad50 strain growth inhibition, hits give high values
Outline: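 Readout: growth inhibition relative to vehicle-treated cultures. Compound exposure was carried out in a genetically defined yeast strain deficient in DNA damage repair.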

[6] = NCI Yeast Anticancer Drug Screen. Data for the mec2-1 strain (AID 157); conditions: S. cerevisiae mec2-1 strain, hits give high values
Outline: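 Growth inhibition is read against vehicle-treated controls after compound exposure of the mec2-1 yeast strain, which is defective in DNA damage repair or cell cycle control.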

[7] = NCI Yeast Anticancer Drug Screen. Data for the rad14 strain (AID 159);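 further: 0% = growth of vehicle-treated control cultures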; conditions: S. cerevisiae rad14 strain growth inhibition, hits give high values
Outline: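 Growth inhibition vs vehicle controls; genetically altered yeast strain (DNA damage repair defect) treated with test compounds.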

[8] = NCI Yeast Anticancer Drug Screen. Data for the sgs1 mgt1 strain (AID 161);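 further: 0% = growth of cultures given vehicle only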; conditions: S. cerevisiae sgs1 mgt1 strain, hits give high values
Outline: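 Percent growth inhibition was derived by comparing compound-exposed mutant yeast with vehicle-exposed cultures. The strain carries alterations in DNA damage repair.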

[9] = NCI Yeast Anticancer Drug Screen. Data for the CLN2oe strain (AID 163);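 further: 0% = growth of vehicle-only control cultures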; conditions: S. cerevisiae CLN2oe strain, hits give high values
Outline: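 Compound-treated yeast; growth vs vehicle ctrl = % inhibition. Genetically altered strain (cell-cycle control).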

[10] = NCI Yeast Anticancer Drug Screen. Data for the cln2 rad14 strain (AID 165);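 further: 0% = growth equal to vehicle treated cultures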; conditions: S. cerevisiae cln2 rad14 strain, hits give high values
Outline: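 Growth inhibition, relative to vehicle-treated controls, is the read-out. The test organism is a yeast strain with defined genetic alterations, cln2 rad14.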

[11] = NCI Yeast Anticancer Drug Screen. Data for the bub3 strain (AID 167); conditions: S. cerevisiae bub3 mutant strain, hits give high values
Outline: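 Readout: yeast growth inhibition, expressed relative to vehicle-only wells. The test organism is a mutant strain from a panel with lesions in DNA repair or checkpoint genes.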

[12] = NCI Yeast Anticancer Drug Screen. Data for the wt2 strain (AID 169);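 further: 0% = growth of vehicle-treated yeast cultures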; conditions: S. cerevisiae wt2 strain growth inhibition, hits give high values
Outline: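 Compound exposure of yeast; growth compared with vehicle controls; inhibition reported.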

[13] = NCI Yeast Anticancer Drug Screen. Data for the mlh1 strain (AID 171);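 further: 0% = growth of vehicle-treated control cultures of the same strain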; conditions: S. cerevisiae mlh1 strain growth inhibition, hits give high values
Outline: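 Compounds are applied to a genetically altered yeast strain, and its growth is compared with that of vehicle-treated cultures to give percent inhibition.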

[14] = NCI Yeast Anticancer Drug Screen. Data for the sgs1 strain (AID 173);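 further: 0% = growth of vehicle-only control cultures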; conditions: S. cerevisiae sgs1 mutant, hits give high values
Outline: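 Compounds applied to genetically altered yeast; growth compared with vehicle-treated cultures to give % inhibition.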

[15] = NCI Yeast Anticancer Drug Screen. Data for the mlh1 rad18 strain (AID 175); conditions: S. cerevisiae mlh1 rad18 strain growth inhibition, hits give high values
Outline: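 Cells of a genetically altered yeast strain, deficient in DNA damage repair, were treated with compound. Their growth was then compared with that of vehicle-treated cultures to give inhibition.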

[16] = NCI Yeast Anticancer Drug Screen. Data for the rad18 strain (AID 177); conditions: S. cerevisiae rad18 mutant growth inhibition, hits give high values
Outline: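 Compounds are applied to a repair-deficient yeast strain, and growth is compared with that of vehicle-treated cultures to give percent inhibition.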

[17] = at 5.0 µM (retest, dose inferred, filed as 0.5)
[18] = at 50.0 µM (retest, dose inferred, filed as 5.0)

## CCOC(=O)C1=C(C)NC(C)=C(C(=O)OCCNC(=O)c2ccc(N=[N+]=[N-])cc2)C1c1ccccc1C(F)(F)F (stereo unspecified)
[1]; at 1.2 µM
  growth inhibition: 4%
[1]; at 3.7 µM
  growth inhibition: 4%
[1]; at 11.0 µM
  growth inhibition: 13%
[1]; at 33.0 µM
  growth inhibition: 24%
[1]; at 100.0 µM
  growth inhibition: 39%
[2]; at 1.2 µM
  growth inhibition: 1%
[2]; at 3.7 µM
  growth inhibition: 0%
[2]; at 11.0 µM
  growth inhibition: -2%
[2]; at 33.0 µM
  growth inhibition: 2%
[2]; at 100.0 µM
  growth inhibition: 21%
[3]; at 1.2 µM
  growth inhibition: -1%
[3]; at 3.7 µM
  growth inhibition: 0%
[3]; at 11.0 µM
  growth inhibition: 1%
[3]; at 33.0 µM
  growth inhibition: 3%
[3]; at 100.0 µM
  growth inhibition: -11%
[4]; at 1.2 µM
  growth inhibition: -2%
[4]; at 3.7 µM
  growth inhibition: -3%
[4]; at 11.0 µM
  growth inhibition: -2%
[4]; at 33.0 µM
  growth inhibition: 12%
[4]; at 100.0 µM
  growth inhibition: 24%
[5]; at 1.2 µM
  growth inhibition: 1%
[5]; at 3.7 µM
  growth inhibition: -1%
[5]; [17]
  growth inhibition: 3%
[5]; at 11.0 µM
  growth inhibition: 17%
[5]; at 33.0 µM
  growth inhibition: 39%
[5]; [18]
  growth inhibition: 18%
[5]; at 50.0 µM
  growth inhibition: 40.1%
[5]; at 100.0 µM
  growth inhibition: 41%
[6]; at 1.2 µM
  growth inhibition: 1%
[6]; at 3.7 µM
  growth inhibition: 4%
[6]; [17]
  growth inhibition: 1%
[6]; at 11.0 µM
  growth inhibition: -2%
[6]; at 33.0 µM
  growth inhibition: 13%
[6]; [18]
  growth inhibition: -46%
[6]; at 50.0 µM
  growth inhibition: 53.3%
[6]; at 100.0 µM
  growth inhibition: 47%
[7]; at 1.2 µM
  growth inhibition: 0%
[7]; at 3.7 µM
  growth inhibition: -4%
[7]; at 11.0 µM
  growth inhibition: 3%
[7]; at 33.0 µM
  growth inhibition: 8%
[7]; at 100.0 µM
  growth inhibition: 22%
[8]; [17]
  growth inhibition: 5%
[8]; [18]
  growth inhibition: 51%
[8]; at 50.0 µM
  growth inhibition: 9.9%
[9]; at 1.2 µM
  growth inhibition: -3%
[9]; at 3.7 µM
  growth inhibition: -2%
[9]; at 11.0 µM
  growth inhibition: -2%
[9]; at 33.0 µM
  growth inhibition: 25%
[9]; at 100.0 µM
  growth inhibition: 53%
[10]; [17]
  growth inhibition: 4%
[10]; [18]
  growth inhibition: 19%
[10]; at 50.0 µM
  growth inhibition: 2.85%
[11]; at 1.2 µM
  growth inhibition: -8%
[11]; at 3.7 µM
  growth inhibition: -7%
[11]; [17]
  growth inhibition: -42%
[11]; at 11.0 µM
  growth inhibition: -5%
[11]; at 33.0 µM
  growth inhibition: 4%
[11]; [18]
  growth inhibition: 29%
[11]; at 50.0 µM
  growth inhibition: 57.4%
[11]; at 100.0 µM
  growth inhibition: 31%
[12]; at 1.2 µM
  growth inhibition: 0%
[12]; at 3.7 µM
  growth inhibition: -2%
[12]; at 11.0 µM
  growth inhibition: 0%
[12]; at 33.0 µM
  growth inhibition: 5%
[12]; at 100.0 µM
  growth inhibition: 19%
[13]; at 1.2 µM
  growth inhibition: 6%
[13]; at 3.7 µM
  growth inhibition: -5%
[13]; at 11.0 µM
  growth inhibition: -1%
[13]; at 33.0 µM
  growth inhibition: 9%
[13]; at 100.0 µM
  growth inhibition: 28%
[14]; at 1.2 µM
  growth inhibition: 1%
[14]; at 3.7 µM
  growth inhibition: -2%
[14]; at 11.0 µM
  growth inhibition: 1%
[14]; at 33.0 µM
  growth inhibition: 32%
[14]; at 100.0 µM
  growth inhibition: 65%
[15]; [17]
  growth inhibition: 2%
[15]; [18]
  growth inhibition: 43%
[15]; at 50.0 µM
  growth inhibition: 32.5%
[16]; at 1.2 µM
  growth inhibition: 3%
[16]; at 3.7 µM
  growth inhibition: -4%
[16]; at 11.0 µM
  growth inhibition: 4%
[16]; at 33.0 µM
  growth inhibition: 8%
[16]; at 100.0 µM
  growth inhibition: 23%

## O=C(CC(=O)n1nc(-c2ccccc2)c(N=Nc2ccc(Cl)cc2)c1-c1ccccc1)Nc1cccc(Cl)c1
[1]; at 1.2 µM
  growth inhibition: -4%
[1]; at 3.7 µM
  growth inhibition: -1%
[1]; at 11.0 µM
  growth inhibition: 1%
[1]; at 33.0 µM
  growth inhibition: 0%
[1]; at 100.0 µM
  growth inhibition: 0%
[2]; at 1.2 µM
  growth inhibition: -2%
[2]; at 3.7 µM
  growth inhibition: -3%
[2]; at 11.0 µM
  growth inhibition: -5%
[2]; at 33.0 µM
  growth inhibition: -4%
[2]; at 100.0 µM
  growth inhibition: -5%
[3]; at 1.2 µM
  growth inhibition: 1%
[3]; at 3.7 µM
  growth inhibition: 8%
[3]; at 11.0 µM
  growth inhibition: 14%
[3]; at 33.0 µM
  growth inhibition: 26%
[3]; at 100.0 µM
  growth inhibition: 29%
[4]; at 1.2 µM
  growth inhibition: -5%
[4]; at 3.7 µM
  growth inhibition: -5%
[4]; at 11.0 µM
  growth inhibition: -7%
[4]; at 33.0 µM
  growth inhibition: -4%
[4]; at 100.0 µM
  growth inhibition: -6%
[5]; at 1.2 µM
  growth inhibition: -2%
[5]; at 3.7 µM
  growth inhibition: 1%
[5]; [17]
  growth inhibition: 7%
[5]; at 11.0 µM
  growth inhibition: 0%
[5]; at 33.0 µM
  growth inhibition: 2%
[5]; [18]
  growth inhibition: -3%
[5]; at 50.0 µM
  growth inhibition: 48.1%
[5]; at 100.0 µM
  growth inhibition: 2%
[6]; at 1.2 µM
  growth inhibition: -4%
[6]; at 3.7 µM
  growth inhibition: -4%
[6]; [17]
  growth inhibition: -4%
[6]; at 11.0 µM
  growth inhibition: -2%
[6]; at 33.0 µM
  growth inhibition: -3%
[6]; [18]
  growth inhibition: -19%
[6]; at 50.0 µM
  growth inhibition: 46%
[6]; at 100.0 µM
  growth inhibition: -4%
[7]; at 1.2 µM
  growth inhibition: -4%
[7]; at 3.7 µM
  growth inhibition: -3%
[7]; at 11.0 µM
  growth inhibition: -2%
[7]; at 33.0 µM
  growth inhibition: -1%
[7]; at 100.0 µM
  growth inhibition: 1%
[8]; [17]
  growth inhibition: 0%
[8]; [18]
  growth inhibition: 2%
[8]; at 50.0 µM
  growth inhibition: 73.7% (active)
[9]; at 1.2 µM
  growth inhibition: -8%
[9]; at 3.7 µM
  growth inhibition: -10%
[9]; at 11.0 µM
  growth inhibition: -10%
[9]; at 33.0 µM
  growth inhibition: -11%
[9]; at 100.0 µM
  growth inhibition: -15%
[10]; [17]
  growth inhibition: 2%
[10]; [18]
  growth inhibition: 15%
[10]; at 50.0 µM
  growth inhibition: 31.6%
[11]; at 1.2 µM
  growth inhibition: 27%
[11]; at 3.7 µM
  growth inhibition: 28%
[11]; [17]
  growth inhibition: 8%
[11]; at 11.0 µM
  growth inhibition: 34%
[11]; at 33.0 µM
  growth inhibition: 45%
[11]; [18]
  growth inhibition: 78% (active)
[11]; at 50.0 µM
  growth inhibition: 88.7% (active)
[11]; at 100.0 µM
  growth inhibition: 51%
[12]; at 1.2 µM
  growth inhibition: -3%
[12]; at 3.7 µM
  growth inhibition: -3%
[12]; at 11.0 µM
  growth inhibition: -3%
[12]; at 33.0 µM
  growth inhibition: -5%
[12]; at 100.0 µM
  growth inhibition: -5%
[13]; at 1.2 µM
  growth inhibition: -5%
[13]; at 3.7 µM
  growth inhibition: -2%
[13]; at 11.0 µM
  growth inhibition: -2%
[13]; at 33.0 µM
  growth inhibition: -4%
[13]; at 100.0 µM
  growth inhibition: -6%
[14]; at 1.2 µM
  growth inhibition: -4%
[14]; at 3.7 µM
  growth inhibition: -2%
[14]; at 11.0 µM
  growth inhibition: 1%
[14]; at 33.0 µM
  growth inhibition: 0%
[14]; at 100.0 µM
  growth inhibition: 1%
[15]; [17]
  growth inhibition: -5%
[15]; [18]
  growth inhibition: 17%
[15]; at 50.0 µM
  growth inhibition: 57.1%
[16]; at 1.2 µM
  growth inhibition: -4%
[16]; at 3.7 µM
  growth inhibition: -4%
[16]; at 11.0 µM
  growth inhibition: -1%
[16]; at 33.0 µM
  growth inhibition: 1%
[16]; at 100.0 µM
  growth inhibition: 0%
